This is part of a sample that, as a whole, favours compounds with a hit. Of some 83,000 tested, about 20% had one in any assay.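 Step 1: grow cells in 96-well plates. Step 2: add test compound at a single concentration. Step 3: incubate 48 h. Step 4: record percent growth.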 Activity calls are given as the source filed them. The calls were made as follows: active = growth percent below 10; inactive = the rest.
Test system: MDA-MB-468 breast
Test: NCI-60 one-dose screen, 48 h (100 = growth as untreated, 0 = no growth, -100 = all killed)
Settings: 10 µM unless noted

Row | Structure (SMILES) | growth
1 | OCC(O)C(O)C(O)C(O)/C=N/O (configuration not stated) | 99.5% (inactive)
2 | COc1cc(C(=O)NNC(=O)c2ccccc2C(=O)O)cc(OC)c1OC | 48.6% (inactive)
3 | CN1CCN(Cc2ccc(NC(=O)c3cncc(C#Cc4cnc5ccc(NCCCO)nn45)c3)cc2C(F)(F)F)CC1 | -59.6% (active)
4 | COc1cccc(OC)c1-c1nnn(C)c1C(=S)N1CCN(c2ccc([N+](=O)[O-])cc2Cl)CC1 | 89% (inactive)
5 | CCN(CC)CCOc1nc2ccccc2c2c1-c1ccc(OC)cc1C2=O | 14.3% (inactive)
6 | C#CCC(C)(O)/C=C/C1=C(C)CCCC1(C)C (configuration not stated) | 87.3% (inactive)
7 | Nc1no[n+]([O-])c1-c1nnc2c(n1)-c1ccccc1C2=O | 41.5% (inactive)
8 | CCCCCCCCCCCCCCCCCN | 101% (inactive)
9 | Nc1c(C(=O)Nc2cccc(Br)c2)sc2nc3c(cc12)C(O)CCC3 (configuration not stated) | 29.8% (inactive)
10 | C[C@@H](Oc1cc(-c2cnn(C3CC4(CCCNC4)C3)c2)cnc1N)c1c(Cl)ccc(F)c1Cl (some centres not stated) | -39.3% (active)
11 | COc1ccc(C(=O)c2cc3c(N)c(C(=O)Nc4ccc(Br)cc4)sc3nc2C)cc1 | 72.8% (inactive)
12 | COc1ncc2cc1NS(=O)(=O)c1cccc(c1)C(=O)NCC1=CC=C(S1)c1ncnc3c1SC2=C3C | -34.5% (active)

Source: PubChem BioAssay (NCI)
